Drawing on PubChem BioAssay (NCI), this text covers growth for 40 molecules.

Molecules are shown by their SMILES. About 83,000 compounds went through this panel and 20% of them were active in at least one assay; those are over-represented in the sample as a whole.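 Single-dose data. Exposure time 48 hours. Values below 10 considered active.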 The source made the active and inactive calls.

This assay concerns M14 melanoma. In words: NCI-60 one-dose screen, 48 h (100 = growth as untreated, 0 = no growth, -100 = all killed). The following applies: 10 µM unless noted. The method, then:
Growth inhibition of the M14 human tumor cell line is measured as a screen for anti-cancer activity. Cells are grown in 96 well plates and exposed to the test compound for 48 hours. Compounds are tested at a single concentration, which is 10^-5 M for most compounds. The reported endpoint is percent growth (GI% or GIPRCNT), where numbers from 0 - 100% represent growth inhibition, and numbers from -100% - 0 represent cell death. For example, a value of 40 represents 60% growth inhibition. A value of 0 means no net growth occurred over the course of the experiment. A value of -40 indicates 40% of cells at the beginning of the experiment died by the end of the experiment. A value of -100 means all cells are dead at the end of the experiment.
NCI-60 Human Tumor Cell Lines Screen was performed using the standard one-dose NCI protocol, which is described in more detail at https://dtp.cancer.gov/discovery_development/nci-60/default.htm.
Compounds with GIPRCNT values below 10 were considered active. Activity score was based on GIPRCNT using the following formula: […]
Score is 0 for GIPRCNT values of 100 or above, 50 for GIPRCNT values of 0, and 100 for GIPRCNT values of -100.
In the case of `NC(=S)N/N=C/c1ccc(OC(=O)COc2cc(Cl)c(Cl)cc2Cl)cn1`, the growth was 41.2% (inactive).

For the molecule `FCc1nc2nc(Cl)c(Cl)nc2[nH]1`, the growth is 107% (inactive).

Consider `COc1cc(C2CC(c3cccc(Nc4ccncc4)c3)=NN2C(C)=O)cc(OC)c1OC` (stereo not given), for which the growth is 100% (inactive). In the case of `COc1ccccc1OCC(=O)N1CCCCCC1`, the growth was 119% (inactive).

On to `CCc1c(Nc2ccc(C)cc2)[nH]c(N)nc1=S`, for which the growth is 98.7% (inactive). Regarding `CCCCCCCCOc1ccc(/C=N/Nc2cc(C)nc3ccc(Cl)cc23)cc1`, the growth is 87.7% (inactive).

In the case of `CN1CCN(C(=O)OCc2nc3c(N4CCOCC4)nc(-c4ccccc4)nc3n2C)CC1`, the growth is -73.5% (active).

`CC1(C)[C@H](O)CC[C@]2(C)[C@@H]1CC[C@@]13C[C@@H](CC[C@H]12)[C@@](O)(CO)C3`: the growth was -30.7% (active). Under `O=C(Nc1nc(-c2ccc(Br)cc2)cs1)c1cc(-c2ccc(Br)cc2)nc2ccc(Cl)cc12` stands 99.1% (inactive); under `CCCc1cc2c(cc1Br)OCO2`, 88.5% (inactive); under `CCC(C)N(CCNc1cc(OC)cc2cccnc12)CCC(C)C` (stereo not given), 82.4% (inactive). For the molecule `COc1cc2oc(-c3cccc(C(=O)Nc4ccc(Cl)cc4)c3)cc(=O)c2c(OC)c1OC`, the growth is -18% (active). Under `BrC(Br)(Br)c1cnc2ccccc2n1` stands 42.9% (inactive); under `O=C(NNc1nc(Cl)nc(N2CCN(C(c3ccccc3)c3ccccc3)CC2)n1)c1ccccc1`, 10.5% (inactive); under `COc1cc(C(=O)c2cnc(-c3ccc4cc[nH]c4c3)[nH]2)cc(OC)c1OC`, 4.97% (active). Under `COc1ccc(-c2c(-c3ccccc3)noc2N)cc1OC` stands 98.4% (inactive); under `C[C@]12C[C@H]1CC[C@]1(C)[C@@H]2CC[C@@]23C[C@H](CC[C@H]21)[C@@](O)(CO)C3`, -47.9% (active). Turning to `C=C(C)[C@@H]1CC[C@]2(C=O)CC[C@]3(C)[C@H](CC[C@@H]4[C@@]5(C)CCCNC(C)(C)[C@@H]5CC[C@]43C)[C@@H]12`, the growth was 81% (inactive). As for `CCSc1ccc2c(c1)N(CCCN1CCN(C)CC1)c1ccccc1S2`, the growth is -86.9% (active). As to `Cc1ccc(Nc2cc(=S)nc(N)[nH]2)cc1C`, the growth was 93.7% (inactive). `CCOc1cc(CNc2ccc(N3CCOCC3)c(C(=O)O)c2)ccc1OC`: the growth was 96.5% (inactive). In the case of `Nc1c(Cl)cc([N+](=O)[O-])cc1Br`, the growth is 114% (inactive). Take `Cc1cc2cc3cc(C)c(N)cc3[n+](C)c2cc1N`: the growth is 18.7% (inactive). Turning to `COc1ccncc1C#Cc1cncc(C(=O)Nc2ccc(CN3CCN(C)CC3)c(C(F)(F)F)c2)c1`, the growth is -3.19% (active).

On to `COC(=O)N[C@H]1CCc2cc(OC)c(OC)c(OC)c2-c2ccc(SC)c(=O)cc21`, for which the growth is 3.18% (active). As for `COc1cc(COC(=O)CCCCC[P+](c2ccccc2)(c2ccccc2)c2ccccc2)c(OC)c2c1OCO2`, the growth is 43.3% (inactive). In the case of `Nc1nc(N)nc(NCc2ccccc2)n1`, the growth is 107% (inactive). As to `Cc1cc2nc(-c3ccccc3)c(-c3ccccc3)nc2cc1C`, the growth is 113% (inactive). On to `CC1(C)CN(c2cnc(C(=O)Nc3cc(F)cc4cccnc34)cn2)CCN1`, for which the growth was 70.8% (inactive).

As to `Brc1ccc(C2CC(c3cccc(Nc4ccncc4)c3)=NN2c2ccccc2)cc1` (stereo not given), the growth is 101% (inactive). As for `CC(C)(C#N)N1CCN(c2ccccc2Cl)CC1`, the growth was 99.2% (inactive). For `O=C(N/N=C/c1ccc(O)c(O)c1)c1sc2ccccc2c1Cl`, the growth is 97.7% (inactive). Consider `COc1ccc(Nc2nc(N)nc3c2CCc2occc2-3)cc1`, for which the growth is 93.6% (inactive). Consider `COc1c(Cl)cc(Cl)c2ccc(C=C3C(=O)N(C)C(=O)N(C)C3=O)nc12`, for which the growth is -15.7% (active). With `CCOC(=O)N1CCc2c(sc3nc4nc[nH]n4c(=O)c23)C1`, the growth is 98.4% (inactive).

In the case of `O=c1nc2n(nc1/C=C/c1ccco1)CC(c1ccc(Cl)cc1)=NN2`, the growth was 104% (inactive). `COc1ccc(C(=O)c2cc3c(N)c(C(=O)Nc4ccc(Cl)cc4)sc3nc2C)cc1`: the growth is 61.5% (inactive).

For `O=S(=O)(NCCNc1nccc(-c2c(-c3ccc(F)c(O)c3)nc3occn23)n1)c1ccccc1`, the growth was 18.8% (inactive). In the case of `CNC(=O)NCC1OC(n2cnc3c(NC(=O)Nc4ccccc4)ncnc32)C(O[Si](C)(C)C(C)(C)C)C1O[Si](C)(C)C(C)(C)C` (stereo not given), the growth is 33% (inactive). Under `Cn1c(COC(=O)NCCc2ccccn2)nc2c(N3CCOCC3)nc(Cl)nc21` stands -59.2% (active).
